Holding throughout (experiment): NCI-60 one-dose screen, 48 h (100 = growth as untreated, 0 = no growth, -100 = all killed)
What all share (settings): 10 µM unless noted

In assay [1] the test system is NCI-H23 lung.
For assay [2], the system named is NCI-H322M lung.
The subject of assay [3] is HOP-62 NSCLC.
The subject of assay [4] is NCI-H460 lung.
Assay [5] deals with HOP-92 NSCLC.
The subject of assay [6] is NCI-H522 lung.
Assay [7] has as its system A549/ATCC NSCLC.
Assay [8] deals with 786-0 renal.
The subject of assay [9] is COLO 205 colon.
The test system of assay [10] is DU-145 prostate.
The test system of assay [11] is K-562 leukemia.
For assay [12], the system named is MALME-3M melanoma.
In assay [13] the test system is MDA-MB-231 breast.
Assay [14] relates to RXF 393 renal.
Assay [15] relates to SF-268 CNS.
In assay [16] the test system is SF-295 CNS.
Assay [17] deals with SF-539 CNS.
Assay [18] deals with UACC-257 melanoma.
Assay [19] relates to M14 melanoma.
Assay [20] relates to HCT-15 colon.

We go through eight compounds from PubChem BioAssay (NCI).

About 83,000 compounds went through this panel and 20% of them were active in at least one assay; those are over-represented in the sample as a whole.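 Compound tested at a single concentration for 48 hours in 96-well plates; a percent growth value below 10 was scored as active.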 Unmarked numbers belong to inactive results. Active and inactive are the calls of the source.

For the compound `CCOC(=O)c1sc(-c2ccc(OS(=O)(=O)c3ccccc3[N+](=O)[O-])c(C=O)c2)nc1C`, the growth in [1] is 50.6%; in assay [2], 58.4%; in [3], 117%; in [4], 91.2%; in assay [5] it was 65.6%; in [6] it was 18.8%. The growth in assay [7] is 82.3%; in [8] it was 80.3%; in assay [9], 117%; in assay [10], 78.1%; in assay [11], 12.8%; in assay [12] it was 37.8%. The growth was 84% in [13]; 108% in [14]; 46.6% in assay [15]; 107% in [16]; 76.6% in assay [17]; 49.5% in assay [18]. The values for the growth in [19] and in assay [20] were 5.91% (active) and 6.3% (active), respectively.

Consider `CC1=C(C(=O)OCC2CCN(C(=O)OC(C)(C)C)CC2)[C@H](c2cccc(C#N)c2)C2=C(CC(C)(C)CC2=O)N1`, for which the growth in [1] is 65.7%; in assay [2] it was 68.4%; in assay [3], 70.3%; in assay [4], 12.8%; in [5] it was 86.3%; in assay [6], 8.74% (active). The growth in assay [7] is 46.1%; in assay [8], 62.8%; in [9] it was 50.9%; in [10], 52.5%; in assay [11], 24.3%; in assay [12], 66.1%. The growth is 59.7% in assay [13]; 83.2% in assay [14]; 52.5% in assay [15]; 40.5% in [16]; 48% in assay [17]; 70% in assay [18]. Besides, the growth was 50.4% in [19] and 23.7% in assay [20].

Turning to `O=NN(Cc1cccnc1)C(=O)NC1CCCCC1`, the growth in [1] is 111%; in [2] it was 106%; in assay [3], 107%; in assay [4] it was 109%; in assay [5] it was 82.3%; in [6] it was 90.5%. Further, the growth in [7] was 93.9%; in assay [8] it was 108%; in [9], 111%; in assay [10], 116%; in assay [11] it was 101%; in assay [12], 102%. Also, the growth was 127% in assay [13]; 102% in assay [14]; 106% in [15]; 80.7% in assay [16]; 96.2% in assay [17]; 92.5% in assay [18]. Also, the results for the growth in assay [19] and in assay [20] were 107% and 108%, respectively.

Consider `CC(=Nc1ccccc1)C1=C(O)C(Cc2ccc(F)cc2)NC1=O` (stereo not given), for which the growth in assay [1] is 30.7%; in assay [2], 37.5%; in assay [3], 42.7%; in [4], 13.4%; in assay [5], 72.4%; in [6] it was -9.06% (active). Moreover, the growth was 35.9% in [7]; 48.2% in assay [8]; -52.1% (active) in [9]; 8.32% (active) in assay [10]; 12.3% in assay [11]; 24.2% in assay [12]. The growth in [13] was 69.7%; in [14] it was 15.2%; in assay [15] it was 54.9%; in assay [16], 8.24% (active); in [17] it was 18.7%; in assay [18], 38.8%. Also, the growth was 12.8% in assay [19] and 23.3% in assay [20].

As to `Nc1nc(-c2ccccc2Br)nn1-c1nc2ccccc2s1`, the growth in assay [1] was 98%; in assay [2], 105%; in assay [3], 105%; in assay [4], 100%; in assay [5], 99.6%; in [6] it was 85.6%. The growth in assay [7] was 98.4%; in assay [8], 104%; in assay [9], 110%; in assay [10], 110%; in [11] it was 94.8%; in assay [12], 105%. Also, the growth was 101% in assay [13]; 104% in [14]; 97.4% in assay [15]; 102% in assay [16]; 99.6% in assay [17]; 89% in assay [18]. Moreover, the growth in [19] is 98.3%; in assay [20], 97.2%.

Take `O=S1(=O)N(Cc2ccccc2)[C@@H](Cc2ccccc2)[C@H](O)[C@H](O)[C@H](Cc2ccccc2)N1Cc1ccccc1`: the growth in assay [1] is 1.32% (active); in assay [2], 12.6%; in assay [3], 18.4%; in [4], -44.8% (active); in assay [5] it was 4.2% (active); in assay [6], 9.21% (active). Further, the growth in assay [7] is 6.12% (active); in assay [8], -1.43% (active); in assay [9] it was -0.273% (active); in [10] it was -23.4% (active); in assay [11], 3.12% (active); in assay [12], -14.2% (active). The growth in [13] is -7.98% (active); in [14] it was -40.8% (active); in assay [15], 25.3%; in assay [16], -11.2% (active); in assay [17], -5.16% (active); in assay [18], -22.1% (active). Also, the growth in assay [19] is -2.4% (active); in assay [20], 3.16% (active).

`Cn1cc([C@@H]2Nc3ccc4[nH]ncc4c3[C@H]3[C@H]4CCC(C4)[C@H]32)c(C(F)(F)F)n1`: the growth in [1] was 90.6%; in [2], 89.5%; in [3] it was 53%; in assay [4] it was 27.9%; in [5], 64.1%; in [6], 2.48% (active). Moreover, the growth was 41.1% in [7]; 59.1% in assay [8]; 52.7% in assay [9]; 72.9% in [10]; 15.7% in assay [11]; 40.2% in assay [12]. The growth in [13] is 61.6%; in assay [14] it was 53.4%; in assay [15] it was 53%; in assay [16], 37.7%; in assay [17], 41.1%; in [18], 50.1%. The growth was 27.5% in assay [19] and 30.8% in assay [20].

With `COc1cc(/C=C2\Oc3cc(OCCCN4CCCC4)ccc3C2=O)cc(OC)c1`, the growth in assay [1] was 69.9%; in [2], 77.1%; in assay [3], 91.5%; in assay [4], -71.1% (active); in assay [5], 67.6%; in assay [6], 76.7%. Also, the growth was 33.2% in assay [7]; 73.6% in assay [8]; 71% in [9]; 33.6% in [10]; -63.3% (active) in assay [11]; 93% in [12]. The growth in [13] was 53.7%; in [14], 60.4%; in assay [15], 72.5%; in assay [16] it was 85.7%; in assay [17], -90.3% (active); in assay [18] it was 81.4%. Also, the growth is -60.1% (active) in [19] and 5.66% (active) in assay [20].
